Read-out in experiment [1]: Monokine induced gamma interferon (MIG), CXCL9 (gene 4283)
The experiment is described as follows: BSK_hDFCGF_MIG: BioMAP Diversity Plus: hDFCGF Assay for Monokine induced gamma interferon (MIG) Biomarker Activity (AID 2283063). To be noted: primary human foreskin fibroblasts; actives raise or lower the signal. In short, it runs like this:
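Human primary foreskin fibroblasts in the hDFCGF system, exposed to test chemical for 24 h; MIG measured by ELISA. Bidirectional curve fitting against DMSO negative control as activity baseline.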

Read-out in experiment [2]: Vascular cell adhesion molecule 1 (VCAM1), VCAM1 (gene 7412)
The experiment is described as follows: BSK_hDFCGF_VCAM1: BioMAP Diversity Plus: hDFCGF Assay for Vascular cell adhesion molecule 1 (VCAM1) Biomarker Activity (AID 2283065).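 As to AC50: VCAM-1 protein level quantified by ELISA after 24 h chemical exposure.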 To be noted: primary human foreskin fibroblasts; actives raise or lower the signal. In short, it runs like this: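 ELISA readout of VCAM-1 on human dermal fibroblast primary cultures, 24 h after chemical exposure. Gain or loss of signal fitted in both directions against DMSO baseline.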

Read-out in experiment [3]: Plasminogen activator inhibitor-1 (PAI1), SERPINE1 (gene 5054)
The experiment is described as follows: BSK_hDFCGF_PAI1: BioMAP Diversity Plus: hDFCGF Assay for Plasminogen activator inhibitor-1 (PAI1) Biomarker Activity (AID 2283066). Conditions: primary human foreskin fibroblasts; actives raise or lower the signal. In short, it runs like this: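 Human skin fibroblast cultures receive chemical for 24 h before PAI-1 is measured by ELISA; signal changes are fitted bidirectionally against DMSO-treated wells.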

Read-out in experiment [4]: Intercellular Adhesion Molecule 1 (ICAM1), ICAM1 (gene 3383)
The experiment is described as follows: BSK_KF3CT_ICAM1: BioMAP Diversity Plus: KF3CT Assay for Intercellular Adhesion Molecule 1 (ICAM1) Biomarker Activity (AID 2283067). Conditions: primary human keratinocytes with fibroblasts; actives raise or lower the signal. In short, it runs like this: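 Cell-surface ICAM-1 was measured by ELISA 24 h after dosing primary human skin keratinocytes co-cultured with fibroblasts. Parallel SRB staining tracked overt cytotoxicity. Gain or loss of signal was fitted relative to DMSO.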

Read-out in experiment [5]: Interferon-gamma inducible Protein 10 (IP10), CXCL10 (gene 3627)
The experiment is described as follows: BSK_KF3CT_IP10: BioMAP Diversity Plus: KF3CT Assay for Interferon-gamma inducible Protein 10 (IP10) Biomarker Activity (AID 2283068). To be noted: primary human keratinocytes with fibroblasts; actives raise or lower the signal. In short, it runs like this: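 Signal is secreted/surface IP-10 by ELISA in a human primary skin co-culture of keratinocytes and foreskin fibroblasts, taken 24 h post-dosing; DMSO served as negative control.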

Experiment [6] in a line: BSK_KF3CT_SRB: Viability Assessment in the BioMAP Diversity Plus: KF3CT Assay (AID 2283069).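 Also: read 24 h after compound addition.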 To be noted: primary human keratinocytes with fibroblasts. In outline: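 Overt cytotoxicity is assessed as total protein by sulforhodamine B staining in parallel human skin co-cultures at 24 h after dosing. DMSO serves as negative control and baseline.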
Read-out in experiment [7]: Interleukin-1 alpha (IL1a), IL1A (gene 3552)
The experiment is described as follows: BSK_KF3CT_IL1a: BioMAP Diversity Plus: KF3CT Assay for Interleukin-1 alpha (IL1a) Biomarker Activity (AID 2283070). Conditions: primary human keratinocytes with fibroblasts; actives raise or lower the signal. In outline: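 Readout is IL-1a level by ELISA, compared bidirectionally with DMSO as baseline. Cells: human keratinocytes co-cultured with foreskin fibroblasts, harvested 24 h post-dose.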

Read-out in experiment [8]: TIMP metallopeptidase inhibitor 2 (TIMP2), TIMP2 (gene 7077)
The experiment is described as follows: BSK_KF3CT_TIMP2: BioMAP Diversity Plus: KF3CT Assay for TIMP metallopeptidase inhibitor 2 (TIMP2) Biomarker Activity (AID 2283071). To be noted: primary human keratinocytes with fibroblasts; actives raise or lower the signal. In short, it runs like this:
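Measurements come from ELISA detection of TIMP-2 at 24 hours in a dosed human keratinocyte and foreskin fibroblast co-culture. DMSO serves as negative control and baseline.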

Read-out in experiment [9]: Transforming growth factor beta 1 (TGFb1), TGFB1 (gene 7040)
The experiment is described as follows: BSK_KF3CT_TGFb1: BioMAP Diversity Plus: KF3CT Assay for Transforming growth factor beta 1 (TGFb1) Biomarker Activity (AID 2283072). Conditions: primary human keratinocytes with fibroblasts; actives raise or lower the signal. In outline: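 TGF-b1 ELISA on a 24 h dosed co-culture of human keratinocytes and foreskin fibroblasts; cytotoxicity tracked in parallel cultures by SRB staining.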

Read-out in experiment [10]: C-C motif chemokine 2 (Homo sapiens) (UniProt P13500)
The experiment is described as follows: BSK_KF3CT_MCP1: BioMAP Diversity Plus: KF3CT Assay for Monocyte Chemoattractant Protein 1 (MCP1/CCL2) Biomarker Activity (AID 2283073). Conditions: primary human keratinocytes with fibroblasts; actives raise or lower the signal. In short, it runs like this:
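ELISA read-out of MCP-1, 24 h post-dose, in primary human skin keratinocytes co-cultured with fibroblasts. Parallel SRB staining monitors cytotoxicity; changes fitted both directions relative to DMSO.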

Read-out in experiment [11]: Matrix Metallopeptidase 9 (MMP9), MMP9 (gene 4318)
The experiment is described as follows: BSK_KF3CT_MMP9: BioMAP Diversity Plus: KF3CT Assay for Matrix Metallopeptidase 9 (MMP9) Biomarker Activity (AID 2283074). Conditions: primary human keratinocytes with fibroblasts; actives raise or lower the signal. In outline: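 Values come from bidirectional fitting relative to DMSO of MMP-9 levels, which were measured by ELISA. Measurements were taken 24 h after chemical dosing of a keratinocyte and foreskin fibroblast co-culture.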

Read-out in experiment [12]: urokinase plasminogen activator (uPA), PLAU (gene 5328)
The experiment is described as follows: BSK_KF3CT_uPA: BioMAP Diversity Plus: KF3CT Assay for urokinase plasminogen activator (uPA) Biomarker Activity (AID 2283075). To be noted: primary human keratinocytes with fibroblasts; actives raise or lower the signal. In outline: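 Values derive from bidirectional fitting against DMSO controls. Keratinocyte/foreskin fibroblast co-cultures received chemical; 24 h later uPA was detected by ELISA, with SRB total-protein staining in parallel wells for overt cytotoxicity.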

Read-out in experiment [13]: CD40, CD40 (gene 958)
The experiment is described as follows: BSK_LPS_CD40: BioMAP Diversity Plus: LPS Assay for CD40 Biomarker Activity (AID 2283076). To be noted: primary human HUVEC with PBMC; actives raise or lower the signal. In short, it runs like this:
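In the LPS system of human endothelial cells with peripheral blood mononuclear cells, CD40 levels were read by ELISA 24 h post-treatment. Signal changes in either direction were fitted against the DMSO baseline, with parallel SRB protein staining.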

Read-out in experiment [14]: E-selectin (Homo sapiens) (UniProt P16581)
The experiment is described as follows: BSK_LPS_Eselectin: BioMAP Diversity Plus: LPS Assay for Eselectin Biomarker Activity (AID 2283077). Conditions: primary human HUVEC with PBMC; actives raise or lower the signal. In outline:
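E-selectin ELISA on LPS-stimulated endothelial cell/PBMC co-cultures, read 24 h post-treatment; gains and losses fitted against DMSO. Parallel SRB staining (0.1% SRB after 10% TCA fixation, 560 nm) flags overt cytotoxicity.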

Read-out in experiment [15]: Interleukin-8 (IL8), CXCL8 (gene 3576)
The experiment is described as follows: BSK_LPS_IL8: BioMAP Diversity Plus: LPS Assay for Interleukin-8 (IL8) Biomarker Activity (AID 2283078). To be noted: primary human HUVEC with PBMC; actives raise or lower the signal. In short, it runs like this: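 ELISA read-out of IL-8 after 24 h chemical treatment of LPS-activated endothelial/PBMC human primary co-cultures. Changes either up or down relative to DMSO; overt cytotoxicity checked by sulforhodamine B staining in parallel wells.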

Experiment [16] can be described thus: BSK_LPS_SRB: Viability Assessment in the BioMAP Diversity Plus: LPS Assay (AID 2283079).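 Also: total protein by sulforhodamine B absorbance as a cytotoxicity measure; measured one day after compound addition.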 To be noted: primary human HUVEC with PBMC. In short, it runs like this:
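SRB viability endpoint: cells fixed with 10% TCA, stained with 0.1% SRB, read at 560 nm, 24 h post-dose. HUVEC/PBMC co-culture; signal change in either direction scored relative to DMSO.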

Read-out in experiment [17]: Interleukin-1 alpha (IL1a), IL1A (gene 3552)
The experiment is described as follows: BSK_LPS_IL1a: BioMAP Diversity Plus: LPS Assay for Interleukin-1 alpha (IL1a) Biomarker Activity (AID 2283080). Conditions: primary human HUVEC with PBMC; actives raise or lower the signal. In short, it runs like this: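 Readout is IL-1a level by ELISA, 24 h post-dose, fitted as gain or loss relative to DMSO. System: LPS-activated human primary co-culture of vascular endothelium and peripheral blood mononuclear cells, with parallel SRB total-protein cytotoxicity.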

Read-out in experiment [18]: Monocyte Chemoattractant Protein-1 (MCP1), CCL2 (gene 6347)
The experiment is described as follows: BSK_LPS_MCP1: BioMAP Diversity Plus: LPS Assay for Monocyte Chemoattractant Protein-1 (MCP1) Biomarker Activity (AID 2283081).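 As to AC50: secreted MCP-1 protein quantified by ELISA in culture supernatant.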 To be noted: primary human HUVEC with PBMC; actives raise or lower the signal. In outline:
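Secreted MCP-1 read by ELISA at 24 h post-dosing in an LPS-activated co-culture of endothelial cells with peripheral blood mononuclear cells. Fits run in both directions, DMSO as baseline; parallel SRB staining tracks overt cytotoxicity.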

Experiment [19] can be described thus: BSK_LPS_PGE2: BioMAP Diversity Plus: LPS Assay for Prostaglandin E2 (PGE2) Biomarker Activity (AID 2283082). Conditions: primary human HUVEC with PBMC; actives raise or lower the signal. In outline:
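Primary human endothelial cells and blood mononuclear cells, co-cultured with LPS, receive test chemical; PGE2 ELISA follows at 24 h, with SRB-stained parallel cultures flagging cytotoxicity.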

Molecules are shown by their SMILES. Active and inactive are the calls of the source. The calls were made as follows: active = hit-call score of the fitted dose curve at least 0.9, where 1 is the maximum; inactive = score below 0.9.

E-selectin (Homo sapiens), sequence (P16581 whole entry, looked up): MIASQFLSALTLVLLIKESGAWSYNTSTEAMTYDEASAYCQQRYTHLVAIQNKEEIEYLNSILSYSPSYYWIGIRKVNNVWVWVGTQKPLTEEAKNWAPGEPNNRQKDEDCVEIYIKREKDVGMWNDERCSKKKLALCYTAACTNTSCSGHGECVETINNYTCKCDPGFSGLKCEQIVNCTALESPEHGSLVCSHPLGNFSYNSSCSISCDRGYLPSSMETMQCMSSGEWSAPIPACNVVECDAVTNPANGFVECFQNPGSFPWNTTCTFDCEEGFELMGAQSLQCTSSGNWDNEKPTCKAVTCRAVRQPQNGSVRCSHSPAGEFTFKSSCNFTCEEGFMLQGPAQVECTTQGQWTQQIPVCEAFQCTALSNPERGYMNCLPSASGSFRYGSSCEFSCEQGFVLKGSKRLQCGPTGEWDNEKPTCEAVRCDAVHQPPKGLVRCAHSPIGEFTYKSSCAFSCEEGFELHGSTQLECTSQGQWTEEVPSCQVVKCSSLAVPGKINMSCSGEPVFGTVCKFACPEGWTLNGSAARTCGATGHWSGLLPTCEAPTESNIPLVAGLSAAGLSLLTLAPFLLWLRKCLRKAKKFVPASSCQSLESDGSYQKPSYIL

In the case of `CN(c1nccc(=O)[nH]1)C1CCN(c2nc3ccccc3n2Cc2ccc(F)cc2)CC1`, the result in [1], in experiment [2], in experiment [3], in [4], in [5] and in experiment [6] was inactive. Moreover, the outcome in experiment [7], in experiment [8], in [9], in experiment [10], in experiment [11] and in [12] was inactive. Besides, the outcome in [13], in experiment [14], in experiment [15], in [16], in [17] and in [18] was inactive.
For `C=C(C)C(=O)OCCOCCOCCOCCOC(=O)C(=C)C`, the result in experiment [1], in experiment [2], in experiment [3], in experiment [4], in experiment [5] and in [6] was inactive. For the same compound, the result in experiment [7], in experiment [8], in [9], in [10], in experiment [11] and in experiment [12] was inactive. Moreover, the outcome in experiment [13], in [14], in [15], in [16], in experiment [17] and in [18] was inactive.
Regarding `C=C(C)C(=O)OCCOCCOCCOC(=O)C(=C)C`, the outcome in experiment [1], in [2], in experiment [4], in experiment [5], in [6] and in experiment [8] was inactive. Besides, the result in experiment [9], in experiment [10], in experiment [11], in experiment [13], in experiment [14] and in [15] was inactive. Further, the result in [16], in [17], in [18] and in [19] was inactive. Further, the AC50 in experiment [3] was 0.0518 µM (active); in experiment [7], 0.041 µM (active); in experiment [12], 3.97 µM (active).
For `c1ccc2cc(Nc3ccc(Nc4ccc5ccccc5c4)cc3)ccc2c1`, the result in experiment [1], in experiment [2], in [3], in experiment [4], in experiment [5] and in experiment [6] was inactive. Moreover, the result in [7], in experiment [8], in [9], in experiment [10], in [11] and in experiment [12] was inactive. For the same compound, the result in [13], in experiment [14], in experiment [15], in [16], in experiment [17] and in [18] was inactive.
Consider `O=C1OC2(c3ccccc31)c1ccc(O)c(Br)c1Oc1c2ccc(O)c1Br`, for which the outcome in experiment [1], in experiment [3], in [4], in experiment [5], in [6] and in experiment [11] was inactive. Besides, the result in experiment [12], in experiment [15] and in experiment [16] was inactive. Moreover, the AC50 was 7.49 µM (active) in experiment [2]; 20 µM (active) in experiment [7]; 20 µM (active) in [8]; 4.66 µM (active) in experiment [9]; 20 µM (active) in experiment [10]; 20 µM (active) in experiment [13]. In addition, the half-maximal activity concentration (AC50) in experiment [14] is 24.5 µM (active); in experiment [17] it was 20 µM (active); in experiment [18], 20 µM (active).

Usually AC50 stands for the midpoint of the concentration-response curve, whichever way the signal moves.
